About 83,000 compounds went through this panel and 20% of them were active in at least one assay; those are over-represented in the sample as a whole.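 Single-concentration screen, 48 h exposure, 96-well plates. Endpoint: percent growth. Below 10 = active.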 A number with no mark means an inactive call. Active and inactive are the calls of the source.
These compounds were tested on MCF7 breast (assay: NCI-60 one-dose screen, 48 h (100 = growth as untreated, 0 = no growth, -100 = all killed)). Conditions: 10 µM.
Description: Growth inhibition of the MCF7 human tumor cell line is measured as a screen for anti-cancer activity. Cells are grown in 96 well plates and exposed to the test compound for 48 hours. Compounds are tested at a single concentration, which is 10^-5 M for most compounds. The reported endpoint is percent growth (GI% or GIPRCNT), where numbers from 0 - 100% represent growth inhibition, and numbers from -100% - 0 represent cell death. For example, a value of 40 represents 60% growth inhibition. A value of 0 means no net growth occurred over the course of the experiment. A value of -40 indicates 40% of cells at the beginning of the experiment died by the end of the experiment. A value of -100 means all cells are dead at the end of the experiment.
NCI-60 Human Tumor Cell Lines Screen was performed using the standard one-dose NCI protocol, which is described in more detail at https://dtp.cancer.gov/discovery_development/nci-60/default.htm.
Compounds with GIPRCNT values below 10 were considered active. Activity score was based on GIPRCNT using the following formula: […]
Score is 0 for GIPRCNT values of 100 or above, 50 for GIPRCNT values of 0, and 100 for GIPRCNT values of -100.
`O=C(Cc1ccc2c(c1)CN(C1CCC(=O)NC1=O)C2=O)NCCc1ccccc1` (stereo not given) was tested, and the growth was 18.9%. Work on `Cc1ccc2nc(COc3ccc(C(=O)NNC(=S)NCCc4ccccc4)cc3)[nH]c2c1` yielded a growth of 50.5%. `CCOC(=O)C1=C(N)N(c2ccccc2)C2=C(C(=O)CC(C)(C)C2)C1c1ccccc1OC` (stereo not given) was tested, and the growth was 89.7%. Work on `COc1cc(NC(=O)c2cc(-c3ccc(F)cc3F)ccc2O)cc(OC)c1OC` yielded a growth of 38.9%. With `Cc1cc(C(F)(F)F)ccc1C(=O)Nc1sc2c(c1C#N)CCC(=O)C2` the growth was 2.31% (active). `COc1cc(/C=C/C(=O)c2ccc(S(=O)(=O)NCCNc3nc(Nc4ccc(F)cc4)nc(N(C)C)n3)cc2)cc(OC)c1OC` was tested, and the growth was -76.1% (active). In the case of `COC[C@@H](CC(C)C)N=C1N/C(=C\c2ccc3ncsc3c2)C(=O)N1C`, the growth is reported as -23.3% (active). With `O=C(Nc1cccc([N+](=O)[O-])c1)Nc1cccc([N+](=O)[O-])c1` the growth was 72.5%. `CC(=O)NNc1ccc2nnc(-c3ccc(Br)cc3)n2n1` gave a growth of 87.8%. Work on `O=C1NC(=NC2CCCCCC2)N/C1=C\c1ccc2ncoc2c1` yielded a growth of 13%. With `CN1C(=O)N(C)C2SC(N/N=C/c3cccs3)=NC21` (stereo not given) the growth was 13.3%. With `COc1ccc(NC(=O)Nc2ccc(OCC(=O)N=Nc3c(O)[nH]c4ccc([N+](=O)[O-])cc34)cc2)cc1` the growth was 38.2%. With `O=C(N/C(=C1/OCCN1Cc1ccccc1)[P+](c1ccccc1)(c1ccccc1)c1ccccc1)c1ccccc1` the growth was 1.56% (active). In the case of `COc1ccc(CCN2C(=O)/C(=C/c3csc(C#N)n3)SC2=S)cc1`, the growth is reported as -0.841% (active). `O=C(Nc1cccc(-c2cn(-c3ccc4oc(=O)ccc4c3)nn2)c1)Nc1cc(C(F)(F)F)cc(C(F)(F)F)c1` gave a growth of 17%. In the case of `CC(=O)Nc1nc(-c2ccc(N3CCN(C)CC3)c(NS(=O)(=O)c3ccc(C(F)(F)F)cc3)c2)cs1`, the growth is reported as 6.99% (active). With `Cn1cc(/C=N/Nc2ccnc3cc(Cl)ccc23)c2ccccc21` the growth was -78.4% (active). `COc1ccc(OC)c(/C=N/NC(=O)c2ccc3nc(-c4ccc(Cl)cc4)[nH]c3c2)c1` showed a growth of 51.9%. With `O=C1CCC(N2Cc3c(NCc4ccc(-c5ccccc5)cc4)cccc3C2=O)C(=O)N1` (stereo not given) the growth was 76%. With `CN1CCN(Cc2ccc(C(=O)Nc3cccc(Nc4ccc5c(O)cccc5n4)c3)cc2C(F)(F)F)CC1` the growth was -67.1% (active). `O=c1cc(-c2ccccc2)oc2cc(OCCCNCc3ccccc3)cc(O)c12` was tested, and the growth was -30% (active). `Cc1cccc2cc(-c3cc(-c4ccccc4)nc(=O)[nH]3)c(Cl)nc12` was tested, and the growth was 29.3%. In the case of `O=C(CSc1nnc(-c2c[nH]c3ccccc23)n1-c1ccccc1)Nc1ccc(C(=O)/C=C/c2ccc(Cl)cc2)cc1`, the growth is reported as 6.09% (active). Compound `O=c1oc2ccccc2cc1-c1csc(N=Nc2c(O)[nH]c3ccc(Br)cc23)n1` has a growth of 80.7%. `CCCCCc1ccc(S(=O)(=O)N(C(C)=O)c2cc(-c3csc(N(C)C(C)=O)n3)ccc2N2CCN(C)CC2)cc1` was tested, and the growth was -73.1% (active). With `COc1cc(-c2nc3cc(Cl)c(Cl)cc3[nH]2)ccc1OCc1nnc(-c2ccc(Br)cc2)o1` the growth was 5.68% (active). Compound `O=C(CSc1nnc(-c2c[nH]c3ccccc23)n1-c1ccccc1)Nc1ccc(C(=O)/C=C/c2ccccc2Cl)cc1` has a growth of 40.4%. `Cc1ccc(C(=O)NNC(=O)CSc2nc3ccccc3c(=O)[nH]2)cc1` was tested, and the growth was 92.3%. With `Nc1cccnc1/C=N/NC(=S)NCCNC(=O)c1ccc(-n2nc(-c3ccccc3O)nc2-c2ccccc2O)cc1` the growth was 5.17% (active). For `COc1cccc(-c2ccc(/C=N/NC(=O)c3[nH]c4ccc(Br)cc4c3-c3ccccc3)o2)c1`, the growth was 4.65% (active). With `O=C1Nc2cc(Cl)ccc2/C1=C/c1cccc(OCc2ccccc2)c1` the growth was 2.6% (active). With `Cc1cccc(NC(=O)CSc2nc3ccc(F)cc3c(=O)n2-c2ccc(Cl)cc2)c1C` the growth was 69.5%. Work on `Cc1cc(=O)oc2cc(OCCCCOc3ccc(/C=C/C(=O)Nc4ccc(F)c(Cl)c4)cc3)ccc12` yielded a growth of 77.8%. `COc1cccc(-c2ccnc(/N=C(\N)Nc3ccc(S(=O)(=O)Nc4nc(C)cc(C)n4)cc3)n2)c1` showed a growth of 75.9%. `CC(C)C1=C[C@@]23CC[C@@H]4[C@](C)(CCC[C@]4(C)C(=O)NCc4ccccc4)[C@H]2C[C@@H]1[C@H]1C(=O)OC(=O)[C@H]13` was tested, and the growth was 13.2%. In the case of `CC1(c2ccccc2)NC(=O)N(CC(=O)Nc2ccc(C(=O)/C=C/c3ccc(Cl)cc3)cc2)C1=O` (stereo not given), the growth is reported as -66.6% (active). `CN1C(=O)/C(=C/c2ccc3ncsc3c2)NC1=NC12CC3CC(CC(O)(C3)C1)C2` was tested, and the growth was -20.1% (active). `O=C1Nc2ccc(Cl)cc2/C1=C/c1ccc(OCc2ccc(Br)cc2F)cc1` showed a growth of 12.1%. For `CN1CCN(c2ccc(Nc3nc(NCCCNC(=O)C4CCCCC4)c4sccc4n3)cc2)CC1`, the growth was 23.1%. `O=C(CSc1ccc(-c2ccc(Cl)cc2)nn1)Nc1ccc(Cl)c(C(F)(F)F)c1` gave a growth of 31.5%.

Reference: PubChem BioAssay (NCI)
